Screening data deposited in PubChem by National Center for Advancing Translational Sciences (NCATS).
The list is not random: actives were taken first. Their share in the collection is about 4.6%.
D1 ag: agonists of human D1 dopamine receptor; P21728; HEK293 T-REx D1 cells, calcium flux, agonist mode; activation, % at 2 µM; 360,000 tested, 1% active; AID 504660; also: 0% is about no effect
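Tetracycline-induced HEK293 TREx D1 cells, force-coupled to calcium signalling, were dye-loaded with a no-wash calcium kit. Compound was pin-added after a 10 s baseline. Fluorescence was read kinetically at 1 cycle/s for 180 s, with calcium rises flagged as agonism.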
TRHR agonist: agonists of human TRH receptor | P34981 | TRHR cells, calcium flux fluo-8, FDSS agonist mode | activation, % at 2 µM | 360,000 tested, 0.18% active | AID 493084; also: 0% is about no effect
Target sequence (P34981 whole entry, looked up): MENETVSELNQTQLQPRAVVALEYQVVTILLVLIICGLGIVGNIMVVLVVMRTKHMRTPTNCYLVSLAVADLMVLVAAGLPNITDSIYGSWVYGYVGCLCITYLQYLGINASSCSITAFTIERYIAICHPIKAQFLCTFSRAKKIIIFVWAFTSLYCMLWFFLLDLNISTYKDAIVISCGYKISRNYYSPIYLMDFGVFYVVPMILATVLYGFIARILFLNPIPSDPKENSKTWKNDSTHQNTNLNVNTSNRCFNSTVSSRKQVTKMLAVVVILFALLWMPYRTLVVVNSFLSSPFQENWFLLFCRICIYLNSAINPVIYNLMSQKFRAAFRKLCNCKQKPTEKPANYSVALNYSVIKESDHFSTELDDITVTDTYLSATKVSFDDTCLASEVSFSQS
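Steps: seed TRHR cells overnight; add fluo-8 no-wash Ca dye, RT 30 min–1.5 h; record 10 s baseline; pin-transfer compounds; monitor fluorescence 1 cycle/s for the agonist window. Calcium increases flag candidate agonists.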
D1 antag: human D1 dopamine receptor antagonism; P21728; HEK293 TREx D1 cells, calcium flux, dopamine EC80; stronger effect = lower value; activity change, negative = inhibition, % at 10 µM; 360,000 tested, 3.2% active; in the data active = activity change below about -30%; also: % is scaled to controls: 0 for no effect and ±100 for the full control effect
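Allosteric or orthosteric antagonism assessed as attenuation of the calcium response to EC80 dopamine, added 180 s after compound, in induced HEK293 Trex D1 cells loaded with no-wash calcium dye.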
D1 PAM: enhances dopamine response at the human D1 receptor; 360,000 tested, 0.036% active; potentiation, % at 10 µM; P21728; HEK293 TREx D1 cells, calcium flux, dopamine EC20 potentiation; in the data active = potentiation above about 30%; also: 0% is about no effect
TRHR PAM: allosteric enhancers of human TRH receptor; TRHR cells, fluo-8 calcium fluorescence, EC20 TRH enhancement; AID 493056; enhancement, % at 2 µM; 360,000 tested, 0.66% active; in the data active = enhancement above about 30%; also: 0% is about no effect
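Enhancer read-out: after compound pinning and an initial kinetic agonist-mode read, an EC20 of TRH (10 nM final) was injected and fluo-8 calcium signal (Ex 480/Em 530) followed at 1 s/cycle for 100 cycles in TRHR-expressing cells.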
Numbers without * were called inactive; nt = no result shown. Rule as the data show it, unless noted: active = activation above about 30%; inactive = the rest.

SMILES | D1 ag | TRHR agonist | D1 antag | D1 PAM | TRHR PAM
O=CNCc1nc2ccccc2n1CCCc1ccccc1 | 23 | 0 | 10 | -3 | -2
CCCCNC(=O)C(CC)Sc1nnc(-c2ccc(F)cc2)c(-c2ccc(F)cc2)n1 (stereo unspecified) | 1 | 0 | -3 | 1 | -11
CCCC(=O)N1CCN(c2ccc(NC(=O)c3ccc(Br)o3)cc2)CC1 | 0 | 0 | -43* | -7 | 2
COC(=O)CCC(=O)NC(=S)Nc1sc(C)c(C)c1C(N)=O | 1 | 0 | 8 | 1 | 2
c1ccc(-c2nc(N3CCNCC3)nc3ccccc23)cc1 | 34* | -1 | -10 | -7 | 5
Cc1ccc(NC(=O)CSc2nc(-c3ccco3)nc3cc(=O)[nH]n23)cc1C | 4 | -1 | 7 | -2 | 16
COc1ccc2c(c1)-c1nc(NC(=O)c3ccc(OC)c(Br)c3)sc1CC2 | 0 | 1 | -15 | -2 | -10
CC1(C)OC(C)(C)/C(=C\c2ccc(OCC(N)=O)cc2)C1=O | 4 | 0 | -66* | 1 | -7
COc1ccc(NC(=O)CCC(=O)c2ccc(C(C)C)cc2)cc1 | 2 | 1 | -13 | -5 | 4
COc1ccc(CCNC(=O)Nc2cccc([N+](=O)[O-])c2)cc1 | 15 | -1 | -34* | -6 | -4
Cc1ccc(C)c(CN2C(=O)C3(c4ccccc42)N(c2ccc(Cl)cc2)C(=O)CS3(=O)=O)c1 (stereo unspecified) | 1 | 1 | -5 | 3 | 12
CC(C)N1CC2=C(OC(N)=C(C#N)C2c2cccnc2)/C(=C/c2cccnc2)C1 (stereo unspecified) | 4 | 0 | -6 | -5 | 34*
CN1CCN(c2ccc(-c3nc(-c4ccccc4)no3)cc2[N+](=O)[O-])CC1 | 6 | 0 | -38* | -3 | 4
COc1ccc(F)cc1S(=O)(=O)NCC(c1ccco1)S(=O)(=O)c1ccc(F)cc1 (stereo unspecified) | 2 | 4 | nt | 4 | -8
O=C1C2CCCCN2C(=O)N1CCCCN1CCN(c2cccc(Cl)c2)CC1 (stereo unspecified) | 2 | 1 | -39* | -22 | 32*
COc1ccc(NC(=O)CN(C)C(=O)C(C)Oc2ccc(Br)cc2)cc1 (stereo unspecified) | 0 | 0 | -5 | -4 | -4
CC(=O)N1CCOc2ccc(S(=O)(=O)NCc3ccccc3Cl)cc21 | 1 | 0 | -32* | -4 | 0
O=S(=O)(NCC(c1cccs1)S(=O)(=O)c1ccccc1)c1ccccc1 (stereo unspecified) | -3 | 3 | nt | 0 | -10
CC(C)OC(=O)Nc1ccc2c(c1)N(C(=O)CCN1CCOCC1)c1ccccc1CC2 | 2 | 0 | 1 | 3 | 3
COc1ccc(NC(=O)CCCN2C(=O)COc3ccc(C)cc32)cc1OC | 7 | -2 | -46* | -5 | 1
O=C(Nc1ccccc1C(=O)O)/C(=C/c1ccc(Cl)cc1Cl)NC(=O)c1ccco1 | 20 | 0 | -2 | 5 | 2
CCC(CC)C(=O)Nc1nc2c(s1)CC(C)CC2 (stereo unspecified) | 33* | 2 | -20 | -1 | 1
c1ccc(Cn2nnc3c(N4CCOCC4)ncnc32)cc1 | 0 | 0 | 19 | 12 | 1
COc1cc(/C=C2/CC/C(=C/c3ccc(O)c(OC)c3)C2=O)ccc1O | 78* | 0 | -8 | 11 | -5
O=C(C/C(=N/O)c1ccccc1O)C(F)F | 3 | 2 | -32* | -7 | 9
SMILES | D1 ag | TRHR agonist | D1 antag | D1 PAM | TRHR PAM
Nc1c(C(=O)c2ccccc2)sc2nsc(SCCN3CCCC3)c12 | 167* | 54* | -34* | -4 | -8
CCn1cc([N+](=O)[O-])c(C(=O)Nc2ccc3c(c2)OCCO3)n1 | 0 | -1 | -75* | -7 | -15
COc1ccccc1CN1CCCC(N2CCN(c3ccccc3OC)CC2)C1 (stereo unspecified) | 6 | 0 | -50* | -8 | -9
COc1ccc(N2CCN(C(=O)C3CCCN(S(=O)(=O)c4ccc5c(c4)CCCN5C(C)=O)C3)CC2)cc1 (stereo unspecified) | 1 | 0 | -24 | -2 | 4
CC(=O)Nc1ccc(C(=O)OCC(=O)c2cccc([N+](=O)[O-])c2)cc1 | 4 | -1 | -7 | -12 | 0
Cc1ccc(S(=O)(=O)Nc2ccc(NC(=O)Nc3cccc(C(F)(F)F)c3)cc2)cc1 | 3 | 0 | -1 | -8 | 8
CCOc1ccc2nc(N3CCC(C(=O)Nc4c(C)cccc4C)CC3)sc2c1 | -1 | 0 | -56* | -2 | 6
COc1cc(OC)c(OC)cc1CNc1sc2c(c1C(=O)Nc1ccccc1OC)CCC2 | 0 | 0 | -20 | -5 | -5
COc1ccc(C2/C=C\CN(C(=O)C3CC3)[C@H](Cc3ccccc3)C(=O)N2Cc2ccc(F)cc2)cc1 (stereo partly specified) | 2 | 0 | -15 | -6 | -5
CC1CCCCN1S(=O)(=O)c1ccc(C(=O)N2CCOCC2)cc1 (stereo unspecified) | 8 | -2 | 4 | -9 | 33*
CCC1CN(C(=O)Nc2cccc3c2CCCC3)c2ccccc2O1 (stereo unspecified) | 2 | 0 | 0 | 4 | -6
CCc1ccc(Nc2cc(C(=O)NCCCN3CCOCC3)c3ccccc3n2)cc1 | 51* | -1 | -26 | -6 | 11
O=C(Nc1cccc(Cl)c1)NC1CC2CCC(C1)N2Cc1ccco1 (stereo unspecified) | 19 | 0 | -41* | -7 | -7
CCCC(=O)N1CC(=O)Nc2ccc(C)cc2C1c1ccc(F)cc1 (stereo unspecified) | -1 | -1 | -88* | -7 | 4
Cc1ccc(S(=O)(=O)N2[C@@H](c3ccccc3F)C(C(=O)O)=CC[C@H]2c2ccc(Cl)c(Cl)c2)cc1 | 58* | 0 | -24 | -11 | 1
CCOC(=O)c1cc(-c2ccccc2)n(CC(=O)NCc2ccccc2OC)c1C | 1 | 0 | -5 | -3 | -2
O=C(NCCCN1CCc2ccccc2C1)Nc1ccc(Br)cc1 | 41* | 1 | -26 | -7 | -1
CSc1c(C#N)c(N)nc2sc(C(=O)c3ccccc3)c(N)c12 | 37* | 9 | -11 | 0 | 3
Cc1ccc(/C=C/C(=O)c2ccccc2O)cc1 | 1 | 0 | -5 | 1 | 1
FC(F)(F)c1nc(NCc2ccccc2)c2nnn(Cc3ccccc3)c2n1 | 4 | 3 | -11 | -13 | -1
CCc1ccc(-n2c(=O)c3sc4ccccc4c3n(CC(=O)N3CCCC3)c2=O)cc1 | 0 | 0 | 6 | 4 | 0
COc1cc(CN2CCC(CO)(Cc3cccc(C(F)(F)F)c3)CC2)ccc1F | 52* | -1 | -26 | -6 | 1
O=C(Nc1ccc([N+](=O)[O-])cc1)C1CC1(c1ccccc1)c1ccccc1 (stereo unspecified) | 8 | 1 | -22 | -3 | 1
COc1ccccc1CNCc1cc(Br)ccc1OC | 37* | 2 | -1 | -3 | -6
COc1ccccc1NC(=O)C(Cc1ccccc1)NS(=O)(=O)c1cccc2nsnc12 (stereo unspecified) | 0 | -1 | 0 | 3 | -1
CN(C1CCCC1)C1CCN(C(=O)CNC(=O)/C=C/c2ccccc2)CC1 | 3 | 1 | -13 | -2 | 3
